Screens: PubChem BioAssay, several laboratories
Only some compounds are listed: those with a hit (about 2.9% of all), similar ones and a draw of the others.
Shn3 3UTR inh: Schnurri-3 reporter inhibition in Clone20 osteoblasts. inhibition, % at 12.5 µM. 0.52% of 360,000 active. Clone20 osteoblast Shn3 3'UTR firefly luciferase, 24 h;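 active = mean inhibition of at least 75% with every replicate also reaching 75%; inconclusive = mean inhibition at least 75% but some replicate below; inactive = mean inhibition below 75%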
KKLEB tox: CF airway cell cytotoxicity counter-screen | activity change (cytotoxicity), % at 5 µM | AID 602141 | 0.36% of 360,000 active | KKLEB CF airway cells viability, ATPlite luminescence, overnight; stronger effect = lower value; cells stimulated with P. aeruginosa culture filtrate;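 active = corrected activity change at or below -50% at 5 µM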
LMP1 NFkB inh: Epstein-Barr LMP1 NF-kappaB reporter inhibition. LMP1-induced NF-kappaB luciferase reporter cells, luminescence. AID 504558. inhibition, % at 12.5 µM. 0.69% of 350,000 active; in the data active = inhibition above about 41%; inconclusive = no clear call, values can overlap the other calls
Peg3 prom inh: Peg3 promoter activity inhibition; HeLa PEG-Prom luciferase reporter, luminescence, overnight; inhibition, % at 20 µM; 1.7% of 360,000 active; AID 588405;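 active = inhibition of at least 50% at 20 µM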
CF NFkB inh: inhibitors of cystic fibrosis induced NF-kB | inhibition, % at 5 µM | 0.86% of 360,000 active | KKLEB NF-kB-GFP reporter, PAF-induced, GFP fluorescence overnight | AID 588850;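 active = at least 50% inhibition at 5 µM, scaled per plate between neutral and stimulator controls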;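 note: PAF is a Pseudomonas aeruginosa culture filtrate used as stimulus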
TRPM1 prom inh: MITF TRPM1 promoter inhibition in SK-MEL-5 cells; SK-MEL-5 TRPM1 promoter luciferase, 24 h; inhibition, % at 12.5 µM; 0.83% of 330,000 active; AID 488899;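 active = mean inhibition across replicates of 60% or more, whatever share of single replicates reaches that level; inconclusive = some that reach 60%, reason not given; inactive = mean inhibition across replicates below 60%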
Each line names hits and unclear results; the compound was inactive in the other large screens.

O=C1C=CC(O)C2(CO)OC12 (stereo not drawn)	none (no result: TRPM1 prom inh)
COCCNc1nc2cc(-c3cccc(C(F)(F)F)c3)sc2c(=O)n1C	none (no result: LMP1 NFkB inh, TRPM1 prom inh)
O=C(Nc1ccc(N2CCOCC2)cc1)c1cn2ccccc2n1	LMP1 NFkB inh 55.4
CC(NCc1ccc(-c2ccccc2)cc1)C(O)c1ccccc1 (stereo not drawn)	Peg3 prom inh 74
O=c1c2c3c(sc2ncn1/N=C/c1ccc([N+](=O)[O-])o1)CCCC3	TRPM1 prom inh 82
O=[N+]([O-])c1cc(S(=O)(=O)Oc2ccccc2)ccc1Cl	KKLEB tox -72.0, Peg3 prom inh 107.1, CF NFkB inh 88.5, TRPM1 prom inh 87.0
COc1ccc(CNCC(O)COc2ccc(C(C)(C)c3ccccc3)cc2)cc1 (stereo not drawn)	Peg3 prom inh 74.5
COc1ccc2nc(SCC(=O)Nc3ccc4sc(C)nc4c3)c(C#N)cc2c1	KKLEB tox -62
Cc1ccc(CNC(=O)c2oc3ccc(S(=O)(=O)N4CCC5(CC4)OCCO5)cc3c2C)cc1	Peg3 prom inh 51
NC(=O)N=Nc1c2[nH]c3ccccc3nc-2c2ccccc12	Peg3 prom inh 72
Cc1ccccc1Cn1c(=N)n(CC(=O)c2ccc([N+](=O)[O-])cc2)c2ccccc21	KKLEB tox -64, Peg3 prom inh 71, TRPM1 prom inh 66
CC1CC2(C)C(=CC1=O)CCC1C2C(O)CC2(C)C1CCC2(O)C(=O)CO (stereo not drawn)	CF NFkB inh 66.7
O=C(N/N=C/c1ccccc1Br)c1cccc(S(=O)(=O)N2CCOCC2)c1	none
C[C@H](CO)N1C[C@H](C)[C@H](CN(C)C(=O)c2ccccc2F)Oc2ncc(Br)cc2C1=O	none (no result: TRPM1 prom inh)
Cc1sc2ncnc(NC3CCN(Cc4ccccc4)CC3)c2c1C	Shn3 3UTR inh 88
COc1ccccc1C(CC(=O)Nc1ccc(C)c(C)c1)c1ccc(OC(C)C)cc1 (stereo not drawn)	none
O=C(COC(=O)c1cc(S(=O)(=O)N2CCCC2)ccc1O)Nc1ccccc1Br	none
CC1(C(=O)Nc2cccc3cccnc23)CCN1C(=O)Cc1ccc(Cl)cc1Cl (stereo not drawn)	none (no result: LMP1 NFkB inh, TRPM1 prom inh)
CN(CCOc1ccc(Cl)cc1)C(=O)c1cccc(S(=O)(=O)N2CCN(Cc3ccccc3)CC2)c1	Shn3 3UTR inh 91.5 (no result: TRPM1 prom inh)
CCN(CC)Cc1cc(Oc2ccc(O)c(CN(CC)CC)c2)ccc1O	none (no result: LMP1 NFkB inh, TRPM1 prom inh)
CN(CCc1ccccc1)C(=O)c1cccc(NC(=O)Cc2cccc(NC(=O)C3CCCN(C(=O)C4CCCC4)C3)c2)c1 (stereo not drawn)	none
CN1CCN(CCCNC(=O)CCN2C(=O)COc3ccccc32)CC1	none
COc1ccc(/C=C2/CSC/C(=C/c3ccc(OC)c(OC)c3)C2=O)cc1OC	Shn3 3UTR inh 98, KKLEB tox -92, LMP1 NFkB inh 90, Peg3 prom inh 100, CF NFkB inh 93, TRPM1 prom inh 99
COc1ccc(-c2oc3ncnc(NCCCN4CCOCC4)c3c2-c2ccc(OC)cc2)cc1	Peg3 prom inh 63.6
O=C1C=C(N2CCOCC2)c2cccc3cccc1c23	none (no result: TRPM1 prom inh)
C=CCNc1nc(N2CCOCC2)c(C#N)c2c1CN(C)CC2	Shn3 3UTR inh 97
C=C(C)[C@@H]1CC[C@]2(C(=O)O)CC[C@]3(C)C(CCC4[C@@]5(C)CC[C@H](O)C(C)(C)C5CC[C@]43C)C12 (stereo partly drawn)	KKLEB tox -75.9, Peg3 prom inh 89.5, CF NFkB inh 79.3 (no result: TRPM1 prom inh)
O=C1C(Cl)=C(NCCN2CCOCC2)C(=O)c2ccccc21	TRPM1 prom inh 69
N#Cc1cccc2c1-c1ccccc1/C2=N/NC(N)=S	none
COc1ccc(OC)c(S(=O)(=O)Nc2ccc3c(c2)OCCO3)c1	none (no result: TRPM1 prom inh)
CC(Oc1ccccc1)C(=O)Nc1nc2c(s1)C(=O)CC(C)(C)C2 (stereo not drawn)	none
COc1ccc(-c2ccc(CN3C(C)C(=O)N(Cc4cn(CCC5OCCO5)nn4)CCS3(=O)=O)cc2)cc1 (stereo not drawn)	none (no result: TRPM1 prom inh)
CCOc1cc(/C=C2\CN(C)C/C(=C\c3ccc(O)c(OCC)c3)C2=O)ccc1O	Shn3 3UTR inh 96, Peg3 prom inh 103, CF NFkB inh 63, TRPM1 prom inh 102
CN(C)CCCN1c2ccccc2Sc2ccc(C(F)(F)F)cc21	none
Cc1ccc(NC(=O)COC(=O)Cn2cnc3ccccc32)c(C)c1	none
CCc1ccc2c(c1)C1(C(=O)N2)N2CCCC2C(C(=O)c2ccc3ccccc3c2)C12C(=O)Nc1ccccc12 (stereo not drawn)	Peg3 prom inh 104
COC(=O)C1=C(C(=O)OC)[C@@H]2N(Cc3ccccc3)c3ccccc3[C@@]23C[C@@H](C(=O)OC)N(C(=O)c2cccs2)C3=N1	Peg3 prom inh 81
CC1(C(=O)NS(=O)(=O)c2cccc(F)c2)CCN1C(=O)CCC1CCCC1 (stereo not drawn)	none (no result: LMP1 NFkB inh, TRPM1 prom inh)
N#Cc1c(N2CCCC(O)C2)nc(N)c2c(N)nc3c(c12)CC(=O)N3C12CC3CC(CC(C3)C1)C2 (stereo not drawn)	CF NFkB inh 58.1
Cc1noc(C)c1S(=O)(=O)NC(=O)C1(C)CCN1C(=O)c1ccc(C2CCCCC2)cc1 (stereo not drawn)	none (no result: LMP1 NFkB inh, TRPM1 prom inh)
O=C(NNC(=O)C(c1ccccc1)c1ccccc1)c1ccccn1	Shn3 3UTR inh 93
O=C(ONC1=NCCCCC1)c1ccc(Cl)cc1	Peg3 prom inh 101
O=C(CN1CCN(Cc2ccccc2)CC1)Nc1ccc([N+](=O)[O-])cc1C(=O)Nc1ccccc1F	Peg3 prom inh 62
Cn1cnc2ncnn2c1=S	none (no result: TRPM1 prom inh)
CN(C)S(=O)(=O)c1ccc(Cl)c(C(=O)NCC2CCCCC2)c1	none
CCC1CCCCN1S(=O)(=O)c1ccc(NC(=O)c2ccncc2)cc1 (stereo not drawn)	Shn3 3UTR inh 87.9
COc1cc(/C=C/CN2CCC(C(=O)NC(c3ccc(F)cc3)c3ccc4ccccc4n3)CC2)ccc1OC(C)=O (stereo not drawn)	Peg3 prom inh 91.0 (no result: LMP1 NFkB inh, TRPM1 prom inh)
COc1ccc(CNC(=O)CC[C@H]2O[C@@H](n3ccc(=O)[nH]c3=O)[C@H](O)[C@@H]2O)cc1	none (no result: LMP1 NFkB inh, TRPM1 prom inh)
CC1=C(C(=O)N(C)C)CC(CC(=O)NCCc2ccccn2)C(=O)N1CCCN1CCCC1=O (stereo not drawn)	none (no result: TRPM1 prom inh)
CC(C)(C)S(=O)(=O)N1C[C@H]2CC/C=C\C/C(c3ccccc3)=C\2[C@@H]1CCO	none
CC(C)(C)n1nnnc1C(c1ccc(C(F)(F)F)cc1)N(Cc1ccc(F)cc1)Cc1ccco1 (stereo not drawn)	Shn3 3UTR inh 89.1
COc1ccc(CC(=O)Nc2cccc(-c3nnc(-c4ccccc4)o3)c2)cc1OC	Peg3 prom inh 100
CCc1ccc(NC(=O)CSc2nc(C)cs2)cc1	none (no result: TRPM1 prom inh)
Cc1ccsc1CN(C)C(=O)C(NC(=O)c1cccc(S(=O)(=O)N2CCOCC2)c1)C(C)C (stereo not drawn)	none
CN1CCCC(CN2c3ccccc3Sc3ccccc32)C1 (stereo not drawn)	none
